Assay results published in publication PMC5540273 (PLoS ONE, 2017).

How the values were obtained:
Details in all cases: concentration: 1 μM,replicates: in singlicate; n = 1
CAMK1 = system: CAMK1
CAMK2A = system: CAMK2A
CAMK2B = system: CAMK2B
CAMK2D = system: CAMK2D
CAMK2G = system: CAMK2G
CAMK4 = system: CAMK4
CAMKK1 = system: CAMKK1
CAMKK2 = system: CAMKK2
CASK = system: CASK
CDC2L1 = system: T1, CDC2L1
T1 construct: gene CDK11B

CDC2L2 = system: CDC2L2
CDC2L5 = system: T2, CDC2L5
T2 construct: gene CDK13

CDK11 = system: T3, CDK11
T3 construct: gene CDK19

CDK2 = system: CDK2
CDK3 = system: CDK3
CDK4-cyclinD1 = system: CDK4-cyclinD1
CDK4-cyclinD3 = system: CDK4-cyclinD3
CDK4 = system: CDK4
CDK5 = system: CDK5
CDK7 = system: CDK7
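Note: KINOMEscan kinase panel screen.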

C[C@@H](Oc1cc(-n2cnc3cc(-c4cnn(C)c4)ccc32)sc1C(N)=O)c1ccccc1Cl [GSK580432]
%Inh (CAMK1): 39%
%Inh (CAMK2A): 0%
%Inh (CAMK2B): 9%
%Inh (CAMK2D): 23%
%Inh (CAMK2G): 25%
%Inh (CAMK4): 0%
%Inh (CAMKK1): 59%
%Inh (CAMKK2): 90.3%
%Inh (CASK): 23%
%Inh (CDC2L1): 0%
%Inh (CDC2L2): 0%
%Inh (CDC2L5): 0%
%Inh (CDK11): 28%
%Inh (CDK2): 26%
%Inh (CDK3): 20%
%Inh (CDK4-cyclinD1): 0%
%Inh (CDK4-cyclinD3): 3%
%Inh (CDK4): 18%
%Inh (CDK5): 0%
%Inh (CDK7): 0%

Cn1ccc2ncnc(Oc3ccc(NC(=O)Nc4cccc(C(F)(F)F)c4)c(Cl)c3)c21
%Inh (CAMK1): 4%
%Inh (CAMK2A): 0%
%Inh (CAMK2B): 0%
%Inh (CAMK2D): 7%
%Inh (CAMK2G): 0%
%Inh (CAMK4): 6%
%Inh (CAMKK1): 0%
%Inh (CAMKK2): 0%
%Inh (CASK): 0%
%Inh (CDC2L1): 0%
%Inh (CDC2L2): 5%
%Inh (CDC2L5): 0%
%Inh (CDK11): 99.8%
%Inh (CDK2): 0%
%Inh (CDK3): 5%
%Inh (CDK4-cyclinD1): 8%
%Inh (CDK4-cyclinD3): 0%
%Inh (CDK4): 0%
%Inh (CDK5): 0%
%Inh (CDK7): 2%

CCOC(=O)N1CCC(n2cnc(-c3ccc(F)cc3)c2-c2ccnc(N)n2)CC1 [SB-219952]
%Inh (CAMK1): 0%
%Inh (CAMK2A): 0%
%Inh (CAMK2B): 0%
%Inh (CAMK2D): 0%
%Inh (CAMK2G): 8%
%Inh (CAMK4): 12%
%Inh (CAMKK1): 0%
%Inh (CAMKK2): 0%
%Inh (CASK): 0%
%Inh (CDC2L1): 11%
%Inh (CDC2L2): 23%
%Inh (CDC2L5): 30%
%Inh (CDK11): 29%
%Inh (CDK2): 0%
%Inh (CDK3): 0%
%Inh (CDK4-cyclinD1): 24%
%Inh (CDK4-cyclinD3): 6%
%Inh (CDK4): 32%
%Inh (CDK5): 0%
%Inh (CDK7): 30%

C[C@@H](Oc1cc(-n2cnc3cc(-c4ccncc4)ccc32)sc1C(N)=O)c1ccccc1Cl [GSK479719]
%Inh (CAMK1): 4%
%Inh (CAMK2A): 0%
%Inh (CAMK2B): 0%
%Inh (CAMK2D): 0%
%Inh (CAMK2G): 0%
%Inh (CAMK4): 0%
%Inh (CAMKK1): 18%
%Inh (CAMKK2): 54%
%Inh (CASK): 29%
%Inh (CDC2L1): 0%
%Inh (CDC2L2): 0%
%Inh (CDC2L5): 0%
%Inh (CDK11): 0%
%Inh (CDK2): 42%
%Inh (CDK3): 29%
%Inh (CDK4-cyclinD1): 0%
%Inh (CDK4-cyclinD3): 21%
%Inh (CDK4): 0%
%Inh (CDK5): 0%
%Inh (CDK7): 1%

NC(=O)c1ccc(-c2cc3ncnc(SCC(=O)O)c3s2)cc1
%Inh (CAMK1): 0%
%Inh (CAMK2A): 0%
%Inh (CAMK2B): 0%
%Inh (CAMK2D): 0%
%Inh (CAMK2G): 0%
%Inh (CAMK4): 0%
%Inh (CAMKK1): 75%
%Inh (CAMKK2): 81%
%Inh (CASK): 0%
%Inh (CDC2L1): 0%
%Inh (CDC2L2): 0%
%Inh (CDC2L5): 0%
%Inh (CDK11): 0%
%Inh (CDK2): 0%
%Inh (CDK3): 0%
%Inh (CDK4-cyclinD1): 1%
%Inh (CDK4-cyclinD3): 0%
%Inh (CDK4): 0%
%Inh (CDK5): 18%
%Inh (CDK7): 58%

CS(=O)c1ccc(-c2coc3ccc(-c4n[nH]c(=O)o4)cc23)cc1 (stereo not drawn)
%Inh (CAMK1): 0%
%Inh (CAMK2A): 5%
%Inh (CAMK2B): 16%
%Inh (CAMK2D): 6%
%Inh (CAMK2G): 3%
%Inh (CAMK4): 0%
%Inh (CAMKK1): 7%
%Inh (CAMKK2): 12%
%Inh (CASK): 26%
%Inh (CDC2L1): 0%
%Inh (CDC2L2): 0%
%Inh (CDC2L5): 36%
%Inh (CDK11): 96.9%
%Inh (CDK2): 0%
%Inh (CDK3): 4%
%Inh (CDK4-cyclinD1): 0%
%Inh (CDK4-cyclinD3): 0%
%Inh (CDK4): 10%
%Inh (CDK5): 0%
%Inh (CDK7): 38%
